Assay [1] in a line: qHTS assay to identify small molecule agonists of the androgen receptor (AR) signaling pathway in the presence of an antagonist - cell viability counter screen (AID 1259379). Further: nearly all actives have a fitted effect of over 25% in size. Further: potency means the concentration at half of the fitted maximal effect. The gist of the method: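 Counter screen for cell viability run in parallel with the AR agonist-mode luciferase assay. MDA-kb2 cells were co-treated with nilutamide (3.0uM final) and compounds, then incubated 16 hr at 37C, and CellTiter-Fluor fluorescence was measured.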

A short description of assay [2]: qHTS assay to identify small molecule agonists of the estrogen receptor beta (ER-beta) signaling pathway - cell viability counter screen (AID 1259380). Further: nearly all actives have a fitted effect of over 30% in size. Further: potency means the concentration at half of the fitted maximal effect. The gist of the method: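 In this qHTS counter screen, HEK293T cells carrying an ER-beta/UAS beta-lactamase reporter, grown in 2% charcoal-stripped FBS, received compound for 16 hr; ATP-based CellTiter-Glo luminescence was then read after 30 min at room temperature.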

In assay [3] the target is Androgen receptor (Homo sapiens) (UniProt P10275). As to the kind of experiment: qHTS assay to identify small molecule agonists of the androgen receptor (AR) signaling pathway in the presence of an antagonist (AID 1259381; calls by dose curve; further: nearly all actives have a fitted effect of over 15% in size; further: potency means the concentration at half of the fitted maximal effect). The gist of the method: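 AR antagonist background: nilutamide 3.0uM final. Cell line: MDA-kb2, MMTV-driven luciferase, responsive to both AR and GR. Exposure 16hr, 37C, no CO2; ONE-Glo luminescence.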
(In qHTS, concentration-response curves come from the screen itself.)

Assay [4] can be described thus: qHTS assay to identify small molecule antagonists of the estrogen receptor beta (ER-beta) signaling pathway - cell viability counter screen (AID 1259382). Further: nearly all actives have a fitted effect of over 55% in size. Further: potency means the concentration at half of the fitted maximal effect. Summed up: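 HEK293T ER-beta-UAS-bla, 2% charcoal-stripped FBS; compounds + 1nM E2 16 hr 37C; CellTiter-Glo luminescence, 30 min RT.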
Assay [5] can be described thus: qHTS assay to identify small molecule agonists or antagonists of the thyroid stimulating hormone receptor (TSHR) signaling pathway - wild type cell line counter screen (AID 1259384; calls by dose curve). Summed up:
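Counter screen in untransfected Hek293: compounds (15-point titration, triplicate) plus phosphodiesterase inhibitor Ro20-1724 added after 18 h plating; 30 min RT. Intracellular cAMP via competitive d2/cryptate immunoassay, 1 h incubation.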

For assay [6], the target named is Thyrotropin receptor (Homo sapiens) (UniProt P16473). As to the kind of experiment: qHTS assay to identify small molecule antagonists of the thyroid stimulating hormone receptor (TSHR) signaling pathway (AID 1259385; calls by dose curve; further: nearly all actives have a fitted effect of over 20% in size; further: potency means the concentration at half of the fitted maximal effect). Summed up:
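Antagonist mode: compound-treated TSHR-expressing HEK293 cells were stimulated with 1.5 ng/mL TSH (final) in presence of Ro20-1724 for 30 min at RT. HTRF cAMP detection after 1 h; each compound tested at 15 concentrations, triplicate.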

Assay [7] is described as follows: qHTS assay to identify small molecule agonists of the estrogen receptor alpha (ER-alpha) signaling pathway in the presence of an antagonist - cell viability counter screen (AID 1259386).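 Further: cells exposed to compounds for 22 h at 37 °C before the viability read; nearly all actives have a fitted effect of over 30% in size.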 Further: potency means the concentration at half of the fitted maximal effect. Summed up: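 Steps: 5-day stripped-FBS culture; seed and incubate 24hr; add ICI-182,780 (10.0nM final); pin 15-point compound titration; incubate 22hr at 37C; add CellTiter-Fluor at 21hr; read fluorescence.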

In assay [8] the target is Progesterone receptor (Homo sapiens) (UniProt P06401). As to the kind of experiment: qHTS assay to identify small molecule agonists of the progesterone receptor (PR) signaling pathway (AID 1346784; calls by dose curve; further: nearly all actives have a fitted effect of over 30% in size). The gist of the method:
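PR-UAS-bla HEK 293T cells carrying a UAS-driven beta-lactamase reporter were seeded in medium with 2% charcoal-stripped FBS, preincubated 6 hr at 37C, then exposed to compounds in DMSO for 16 hr; agonism was read by LiveBLAzer B/G FRET fluorescence.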

Assay [9] has the same target. As to the kind of experiment: qHTS assay to identify small molecule antagonists of the progesterone receptor (PR) signaling pathway (AID 1346795; active means well fitted inhibition curve with a large enough effect in the signal ratio in the repeat runs, not every such curve was filed as active; the % refers to the signal ratio; further: potency means the concentration at half of the fitted maximal effect). The gist of the method:
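PR-UAS-bla HEK293T cells carrying a UAS-driven beta-lactamase reporter were plated in medium with 2% charcoal-stripped FBS and rested 6 hr at 37C. Compounds were added with 1 nM R5020 (final) for 16 hr, then FRET substrate loaded 2 hr at room temperature.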

Assay [10] can be described thus: qHTS assay to identify small molecule antagonists of the progesterone receptor (PR) signaling pathway - cell viability counter screen (AID 1346798). Further: nearly all actives have a fitted effect of over 50% in size. Further: potency means the concentration at half of the fitted maximal effect. The gist of the method: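 PR-UAS-bla HEK293T cells in medium with 2% charcoal-stripped FBS were treated with compounds plus R5020 for 16 hr at 37C. Cell viability was then read by CellTiter-Glo luminescence after 30 min at room temperature in the same wells.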

Assay [11] is described as follows: qHTS assay to identify small molecule agonists of the progesterone receptor (PR) signaling pathway - cell viability counter screen (AID 1346799; calls by dose curve; further: nearly all actives have a fitted effect of over 45% in size; further: potency means the concentration at half of the fitted maximal effect). The gist of the method:
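PR-UAS-bla HEK293T cells, 3,000 per well in medium with 2% charcoal-stripped FBS, were preincubated 6 hr at 37C, then exposed to compounds for 16 hr; viability was read as CellTiter-Glo luminescence after 30 min at room temperature.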

Assay [12] is described as follows: qHTS assay to identify small molecule antagonists of the TGF-beta/Smad signaling pathway - cell viability counter screen (AID 1346824). Further: nearly all actives have a fitted effect of over 50% in size. Further: potency means the concentration at half of the fitted maximal effect. The gist of the method:
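Cytotoxicity counter-screen run in the same wells as the beta-lactamase Smad reporter read: CellTiter-Glo luminescence after 30 min at room temperature. HEK 293T SBE-bla cells had 5 hr compound exposure at 37 C with TGF-beta1 (0.25 ng/mL stock).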

The nature of assay [13]: qHTS assay to identify small molecule agonists of the TGF-beta/Smad signaling pathway - cell viability counter screen (AID 1346829). Further: nearly all actives have a fitted effect of over 45% in size. Further: potency means the concentration at half of the fitted maximal effect. Summed up: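 Cytotoxicity counter screen: CellTiter-Glo luminescence (30 min, room temperature) measured in the SBE-bla HEK 293T reporter wells after 5 hr compound treatment at 37 C and the 2 hr substrate step.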
The nature of assay [14]: qHTS assay to identify small molecule agonists of the TGF-beta/Smad signaling pathway (AID 1346859; active means well fitted activation curve with a large enough effect in the signal ratio in the repeat runs, not every such curve was filed as active; the % refers to the signal ratio; further: series mostly up to about 77 µM). Summed up:
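HEK 293T cells stably carrying a beta-lactamase reporter driven by the Smad binding element were seeded overnight, exposed to DMSO-dissolved compounds for 5 hr at 37 C, 5% CO2, then loaded with FRET substrate for 2 hr at room temperature.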

The target in assay [15] is Thyrotropin-releasing hormone receptor (Homo sapiens) (UniProt P34981). Put plainly: qHTS assay to identify small molecule antagonists of the thyrotropin-releasing hormone receptor (TRHR) signaling pathway (AID 1346877; active means well fitted inhibition curve with a large enough effect in the repeat runs, not every such curve was filed as active; further: series mostly up to about 51 µM). The gist of the method:
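Human TRHR in HEK293 cells; inhibition of the intracellular calcium rise triggered by 1 nM TRH was followed by fluorescence over 3 min. Compounds were run at 15 concentrations, three replicates each.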

The target is the same in assay [16]. As to the kind of experiment: qHTS assay to identify small molecule agonists of the thyrotropin-releasing hormone receptor (TRHR) signaling pathway (AID 1346891; calls by dose curve; further: series mostly up to about 58 µM). The gist of the method:
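TRHR-expressing HEK293 cells were plated 18 h at 37 °C/5% CO2, loaded with calcium dye 2 h at 37 °C, then given compound in DMSO; fluorescence was read kinetically for 3 min at 1 s intervals.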

Assay [17] is described as follows: Human pregnane X receptor (PXR) small molecule agonists, qHTS cell viability counter screen (AID 1346977). Further: nearly all actives have a fitted effect of over 50% in size. Further: potency means the concentration at half of the fitted maximal effect. The gist of the method: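 PXR-Luc HepG2 cells in medium with 5% charcoal-stripped FBS were pre-incubated 5hr, then exposed to compounds for 24hr at 37C. Viability was read in the same wells by CellTiter-Fluor fluorescence, reagent added after 23hr with a 1hr incubation.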

The nature of assay [18]: Caspase-3/7 induction in HepG2 cells by small molecules, qHTS assay (AID 1346978). Further: nearly all actives have a fitted effect of over 15% in size. Further: potency means the concentration at half of the fitted maximal effect. The gist of the method: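 Caspase-3/7 induction was measured by Caspase-Glo 3/7 luminescence (30 min, room temperature) after a 17 hr compound exposure of wild-type HepG2 cells seeded at 2,000 per well and pre-incubated 5 hr.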
For assay [19], the target named is Estrogen receptor (Homo sapiens) (UniProt P03372). Put plainly: qHTS assay to identify small molecule agonists of the estrogen receptor alpha (ER-alpha) signaling pathway in the presence of an antagonist (AID 1259383; calls by dose curve; further: top concentration of the series differs between compounds; nearly all actives have a fitted effect of over 15% in size). Summed up: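 ER-alpha agonism measured under antagonist challenge: 10.0nM ICI-182,780 (final) plus compound, 15 concentrations, 22hr, VM7Luc4E2 ERE-luciferase cells. Read by luminescence.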

Each structure is given as a SMILES string. Where “and” joins values, the source holds several entries; their conditions need not be identical. Identical values can stand only once. Unmarked numbers belong to inactive results. Results filed as inconclusive are left out. Calls of active or inactive are those of the source. Unless noted, the call rests on the fitted dose curve; in most records, active means well fitted curve in the direction sought with a large enough effect in the repeat runs; inconclusive means weak or mixed curves; inactive means no such curve, though single readings can be large; an effect the other way counts as inactive or inconclusive.
On the % scale 0 is the no-effect control and ±100 the full control effect.

Sequence of Thyrotropin-releasing hormone receptor (Homo sapiens) (P34981 whole entry, looked up): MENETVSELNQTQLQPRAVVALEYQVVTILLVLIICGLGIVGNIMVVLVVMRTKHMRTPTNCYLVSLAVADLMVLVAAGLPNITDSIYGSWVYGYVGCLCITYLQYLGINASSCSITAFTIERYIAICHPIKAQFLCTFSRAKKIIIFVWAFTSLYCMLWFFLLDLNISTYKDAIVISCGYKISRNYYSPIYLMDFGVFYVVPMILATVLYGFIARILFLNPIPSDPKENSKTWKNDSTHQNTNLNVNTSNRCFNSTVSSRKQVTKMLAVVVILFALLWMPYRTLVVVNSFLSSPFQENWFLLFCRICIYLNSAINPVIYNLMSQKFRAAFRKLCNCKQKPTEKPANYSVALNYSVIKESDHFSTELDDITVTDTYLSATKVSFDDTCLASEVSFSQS
Sequence of Androgen receptor (Homo sapiens) (P10275 whole entry, looked up): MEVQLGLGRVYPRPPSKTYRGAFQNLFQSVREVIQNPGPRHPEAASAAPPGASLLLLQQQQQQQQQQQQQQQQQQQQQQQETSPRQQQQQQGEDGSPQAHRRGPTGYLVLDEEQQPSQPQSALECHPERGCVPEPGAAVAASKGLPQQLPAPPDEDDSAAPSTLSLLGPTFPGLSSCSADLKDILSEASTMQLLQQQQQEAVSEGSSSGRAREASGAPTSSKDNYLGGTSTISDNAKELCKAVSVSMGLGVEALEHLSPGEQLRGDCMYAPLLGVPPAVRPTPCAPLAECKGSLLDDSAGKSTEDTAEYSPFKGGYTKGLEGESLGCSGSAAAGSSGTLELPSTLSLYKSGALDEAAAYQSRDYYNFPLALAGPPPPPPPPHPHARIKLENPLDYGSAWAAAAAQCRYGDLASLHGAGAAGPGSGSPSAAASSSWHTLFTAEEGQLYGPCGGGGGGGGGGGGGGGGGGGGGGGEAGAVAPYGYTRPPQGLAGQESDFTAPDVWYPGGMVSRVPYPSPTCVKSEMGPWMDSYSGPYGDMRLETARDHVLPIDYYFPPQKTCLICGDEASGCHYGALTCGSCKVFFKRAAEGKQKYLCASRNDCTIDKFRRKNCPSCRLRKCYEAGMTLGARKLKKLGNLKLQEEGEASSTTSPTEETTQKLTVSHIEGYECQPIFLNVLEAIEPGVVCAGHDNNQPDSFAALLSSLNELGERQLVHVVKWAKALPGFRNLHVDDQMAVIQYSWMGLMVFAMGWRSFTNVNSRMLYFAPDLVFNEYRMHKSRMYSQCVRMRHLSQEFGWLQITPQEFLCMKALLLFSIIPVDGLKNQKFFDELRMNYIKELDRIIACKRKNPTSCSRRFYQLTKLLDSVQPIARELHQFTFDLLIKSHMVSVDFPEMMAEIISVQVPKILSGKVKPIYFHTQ
Sequence of Estrogen receptor (Homo sapiens) (P03372 whole entry, looked up): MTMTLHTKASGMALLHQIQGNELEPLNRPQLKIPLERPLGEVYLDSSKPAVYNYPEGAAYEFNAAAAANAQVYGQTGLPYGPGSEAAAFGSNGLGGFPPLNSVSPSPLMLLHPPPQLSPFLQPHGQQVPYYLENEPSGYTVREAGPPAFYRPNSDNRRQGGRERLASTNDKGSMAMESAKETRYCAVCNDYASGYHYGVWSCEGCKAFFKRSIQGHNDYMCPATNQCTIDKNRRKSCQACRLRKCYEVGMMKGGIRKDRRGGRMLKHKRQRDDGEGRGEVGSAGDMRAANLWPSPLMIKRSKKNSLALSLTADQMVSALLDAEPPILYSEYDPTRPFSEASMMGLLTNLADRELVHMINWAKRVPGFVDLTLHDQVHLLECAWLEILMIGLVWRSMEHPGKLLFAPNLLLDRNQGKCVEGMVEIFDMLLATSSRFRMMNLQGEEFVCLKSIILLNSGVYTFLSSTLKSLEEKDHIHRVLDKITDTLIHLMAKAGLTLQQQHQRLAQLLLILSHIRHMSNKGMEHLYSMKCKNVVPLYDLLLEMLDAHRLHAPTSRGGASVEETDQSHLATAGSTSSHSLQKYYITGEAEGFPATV
Sequence of Progesterone receptor (Homo sapiens) (P06401 whole entry, looked up): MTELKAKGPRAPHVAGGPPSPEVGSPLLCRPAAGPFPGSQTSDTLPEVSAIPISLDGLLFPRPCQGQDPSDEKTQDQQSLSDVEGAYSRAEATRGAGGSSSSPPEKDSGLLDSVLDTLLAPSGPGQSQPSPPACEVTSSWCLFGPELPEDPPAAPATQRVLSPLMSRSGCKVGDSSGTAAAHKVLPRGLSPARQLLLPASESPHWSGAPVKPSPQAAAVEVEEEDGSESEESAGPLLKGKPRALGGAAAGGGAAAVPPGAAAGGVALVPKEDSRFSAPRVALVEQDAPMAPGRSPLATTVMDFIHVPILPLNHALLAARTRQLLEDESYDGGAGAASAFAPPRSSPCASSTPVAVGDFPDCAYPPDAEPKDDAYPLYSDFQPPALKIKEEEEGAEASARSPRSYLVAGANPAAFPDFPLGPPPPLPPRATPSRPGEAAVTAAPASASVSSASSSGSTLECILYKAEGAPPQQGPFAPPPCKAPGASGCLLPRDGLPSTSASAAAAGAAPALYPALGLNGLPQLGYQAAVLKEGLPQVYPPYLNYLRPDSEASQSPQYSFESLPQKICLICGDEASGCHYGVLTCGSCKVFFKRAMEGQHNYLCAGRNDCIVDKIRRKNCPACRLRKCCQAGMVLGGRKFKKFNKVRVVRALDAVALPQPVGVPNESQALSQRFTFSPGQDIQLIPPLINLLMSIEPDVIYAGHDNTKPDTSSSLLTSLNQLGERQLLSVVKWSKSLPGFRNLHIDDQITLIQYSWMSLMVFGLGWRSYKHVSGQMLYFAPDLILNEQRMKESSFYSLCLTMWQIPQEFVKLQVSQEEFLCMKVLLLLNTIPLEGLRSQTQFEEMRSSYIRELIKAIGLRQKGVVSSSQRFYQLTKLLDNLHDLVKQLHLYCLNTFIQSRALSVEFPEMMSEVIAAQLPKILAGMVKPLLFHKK
Sequence of Thyrotropin receptor (Homo sapiens) (P16473 whole entry, looked up): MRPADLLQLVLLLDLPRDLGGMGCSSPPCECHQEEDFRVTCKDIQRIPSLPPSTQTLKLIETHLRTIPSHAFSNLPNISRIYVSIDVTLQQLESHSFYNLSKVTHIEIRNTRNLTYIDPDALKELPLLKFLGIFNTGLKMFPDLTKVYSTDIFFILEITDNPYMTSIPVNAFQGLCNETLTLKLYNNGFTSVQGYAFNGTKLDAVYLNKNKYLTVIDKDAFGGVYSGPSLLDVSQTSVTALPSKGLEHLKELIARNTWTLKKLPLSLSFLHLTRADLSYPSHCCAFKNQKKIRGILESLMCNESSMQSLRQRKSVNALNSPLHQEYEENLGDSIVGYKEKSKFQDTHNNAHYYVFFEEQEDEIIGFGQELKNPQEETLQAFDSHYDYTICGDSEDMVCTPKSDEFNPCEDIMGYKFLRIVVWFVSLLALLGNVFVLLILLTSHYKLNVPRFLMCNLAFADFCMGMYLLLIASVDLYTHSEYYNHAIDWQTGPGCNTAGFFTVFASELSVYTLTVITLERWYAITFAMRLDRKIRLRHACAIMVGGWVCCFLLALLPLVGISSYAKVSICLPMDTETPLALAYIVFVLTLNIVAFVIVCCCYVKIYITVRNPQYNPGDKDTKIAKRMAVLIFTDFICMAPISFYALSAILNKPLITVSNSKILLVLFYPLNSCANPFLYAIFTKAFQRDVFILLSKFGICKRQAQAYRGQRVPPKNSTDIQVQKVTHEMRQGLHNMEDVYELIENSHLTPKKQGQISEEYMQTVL

Take `Cc1cccc(OP(=O)(Oc2cccc(C)c2)Oc2cccc(C)c2)c1`: the Potency result in assay [1], in [2], in assay [3], in assay [4], in assay [6] and in [7] was “inactive” throughout. The Potency entry in assay [8], in [10], in assay [11], in assay [12], in [13] and in assay [15] was “inactive” each time. Besides, the Potency result in assay [16], in assay [17] and in [18] was “inactive” throughout. The compound was classed as inactive in assay [5] and in assay [14]. The Potency in assay [9] was 43.3 µM (active).

As for `C[C@@H]1O[C@@H](O[C@@H]2C=C3CC[C@@H]4[C@H](CC[C@]5(C)[C@@H](c6ccc(=O)oc6)CC[C@]45O)[C@@]3(C)CC2)[C@H](O)[C@H](O)[C@H]1O`, the Potency result in [1], in assay [7], in assay [8], in assay [15], in assay [16] and in [18] was “inactive” throughout. Moreover, the Potency in assay [2] is 9.4 nM (active); in assay [3] it was 29.8 nM (active); in [4], 9.4 nM (active); in assay [6] it was 0.298 µM (active); in [10], 13.3 nM (active); in [11], 0.0168 µM (active). Besides, the result in assay [5] was inactive.

On to `COC(=O)N(C(=O)N1CO[C@@]2(C(=O)OC)Cc3cc(Cl)ccc3C2=N1)c1ccc(OC(F)(F)F)cc1`, for which the Potency result in assay [1], in assay [2], in assay [3], in [4], in assay [19] and in assay [6] was “inactive” each time. Moreover, the Potency result in assay [7], in [12], in assay [13], in assay [17] and in assay [18] was “inactive” throughout. For the same compound, the compound was called inactive in [14].

Turning to `CC(C)C(=O)Cl`, the Potency result in assay [1], in [2], in assay [3], in [4], in assay [6] and in assay [7] was “inactive” each time. Further, the Potency entry in [8], in [9], in [10], in [11], in [12] and in [13] was “inactive” throughout. For the same compound, the Potency result in assay [15], in assay [16], in assay [17] and in [18] was “inactive” in each case. The outcome in [5] and in assay [14] was inactive.

In the case of `C[C@@H]1O[C@@H](O[C@H]2C[C@@H](O)[C@]3(CO)[C@H]4[C@H](O)C[C@]5(C)[C@@H](C6=CC(=O)OC6)CC[C@]5(O)[C@@H]4CC[C@]3(O)C2)[C@H](O)[C@H](O)[C@H]1O`, the Potency result in [1], in [19], in assay [7], in [8], in [15] and in assay [16] was “inactive” in each case. Moreover, the Potency result in assay [18] is “inactive”. Moreover, the Potency in [2] was 81.9 nM (active) and 94.4 nM (active); in assay [3], 366 nM (active) and 168 nM (active); in [4], 46.1 nM (active) and 75 nM (active); in [10] it was 81.9 nM (active) and 150 nM (active); in assay [11], 116 nM (active) and 168 nM (active).

Take `[Cl][Sn]([c]1ccccc1)([c]1ccccc1)[c]1ccccc1`: the Potency in [1] was 1.16 µM (active); in assay [2] it was 820 nM (active); in assay [7] it was 11.6 µM (active); in assay [10] it was 1300 nM (active); in [11], 1.64 µM (active); in [12], 2.61 µM (active). Also, the results for the Potency in assay [13], in assay [17] and in assay [18] were 2.61 µM (active), 1.03 µM (active) and 1.46 µM (active), respectively. In addition, the activation in assay [3] was -10.8% [at 19 µM]; in assay [19] it was -14.6% [at 19 µM].

Regarding `CCCCCCCCCCCCCCCCCCn1cc[n+](C)c1`, the Potency in assay [1] was 21.6 µM (active); in [2], 30500 nM (active); in assay [7], 60.8 µM (active); in assay [9] it was 54.2 µM (active); in [11], 30.5 µM (active); in assay [12], 21.7 µM (active). Moreover, the results for the Potency in [13] and in assay [17] were 48.7 µM (active) and 8.58 µM (active), respectively. Moreover, the Potency entry in [3], in assay [19], in [6], in assay [8], in [15] and in assay [16] was “inactive” in each case. Further, the Potency entry in assay [18] was “inactive”. The result in assay [5] was inactive.

As for `O=[N+]([O-])c1ccc2ccc3cccc4ccc1c2c34`, the results for the Potency in [1], in assay [2] and in assay [7] were 48.5 µM (active), 30600 nM (active) and 38.5 µM (active), respectively. Further, the Potency entry in assay [3], in [19], in [8], in [10], in assay [11] and in assay [12] was “inactive” each time. Besides, the Potency entry in assay [13], in [15], in [16] and in assay [18] was “inactive” throughout.

These data come from PubChem BioAssay (Tox21).
